Assay results from the supplement of paper PMC10105736.
Unmarked numbers belong to inactive results.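 The calls were made as follows: active = MAPPIT score above the 99th percentile of random reference set scores in the same batch; inactive = at or below it.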

Experiments:
Experiment in all cases: MAPPIT interaction score (arbitrary units); higher = stronger binary interaction signal, active = hit call of the paper
[1] = target: CG2021; conditions: MAPPIT configuration: N-N; pair source set: DPIM
[2] = target: CG2199; conditions: MAPPIT configuration: N-N; pair source set: Curagen_low_conf
[3] = target: Paics; conditions: MAPPIT configuration: N-N; pair source set: DPIM
[4] = target: CG30349; conditions: MAPPIT configuration: N-N; pair source set: Curagen_low_conf
[5] = target: CG2772; conditions: pair source set: RRS
[6] = target: CG2852; conditions: pair source set: Lit-BM-16
[7] = target: CG1789; conditions: MAPPIT configuration: N-N; pair source set: Finley_Y2H
[8] = target: Mnt; conditions: pair source set: Lit-BM-16
[9] = target: CG2991; conditions: MAPPIT configuration: N-N; pair source set: RRS
[10] = target: CG2017; conditions: MAPPIT configuration: N-N; pair source set: screen_1
[11] = target: CG17991; conditions: MAPPIT configuration: N-C
[12] = target: park; conditions: MAPPIT configuration: N-C; pair source set: screen_4
[13] = target: sina; conditions: MAPPIT configuration: N-N; pair source set: screen_2
[14] = target: CG1971; conditions: MAPPIT configuration: N-N; pair source set: Curagen_high_conf
[15] = target: CG9986; conditions: MAPPIT configuration: N-N; pair source set: Curagen_low_conf
[16] = target: Mdr49; conditions: MAPPIT configuration: N-N; pair source set: Lit-BS-16
[17] = target: PAN3; conditions: MAPPIT configuration: N-N; pair source set: Curagen_low_conf
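Also: HEK293T cells with Epo stimulation, STAT-responsive firefly luciferase reporter, fold induction versus unstimulated cells divided by the larger fold induction of two negative controls lacking either bait or prey.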

B1: MP1 (protein)
chain: MEPHFFFTVLWMLLMGTSSTYAQEIFGYCRTPDENSGTCINLRECGYLFELLQSEEVTEQDRRFLQASQCGYRNGQVLEKHFCFTNVQICCANSRMRNQQPQWGNHPQPTQTTKPTKRSGTKLLPMAPNCGENFGDRVVGGNETTKREFPWMALIEYTKPGNVKGHHCGGSLINHRYVLTAAHCVSAIPSDWELTGVRLGEWDASTNPDCTVGKNGRRDCNEPYVDYPVEERIPHPQYPGNSRDQLNDIALLRLRDEVQYSDFILPVCLPTLASQHNNIFLGRKVVVAGWGRTETNFTSNIKLKAELDTVPTSECNQRYATQRRTVTTKQMCAGGVEGVDSCRGDSGGPLLLEDYSNGNSNYYIAGVVSYGPTPCGLKGWPGVYTRVEAYLNWIENNVRA
In the case of B1, the MAPPIT interaction score [1] is reported as -0.105.

B2: Hel25E (protein)
chain: MADNDDLLDYEDEEQTETTAVENQEAPKKDVKGTYVSIHSSGFRDFLLKPEILRAIVDCGFEHPSEVQHECIPQAVLGMDILCQAKSGMGKTAVFVLATLQQLEPSDNNTCHVLVMCHTRELAFQISKEYERFSKYMPTVKVAVFFGGMAIQKDEETLKSGTPHIVVGTPGRILALIRNKKLNLKLLKHFVLDECDKMLEQLDMRRDVQEIFRSTPHGKQVMMFSATLSKDIRPVCKKFMQDPMEVYVDDEAKLTLHGLQQHYVNLKENEKNKKLFELLDVLEFNQVVIFVKSVQRCVALSQLLTEQNFPAIGIHRGMTQEERLNRYQQFKDFQKRILVATNLFGRGMDIERVNIVFNYDMPEDSDTYLHRVARAGRFGTKGLAITFVSDENDAKILNEVQDRFDVNISELPEEIDLSTYIEGR
B2 gave an MAPPIT interaction score [2] of -0.422 and an MAPPIT interaction score [3] of 1.6.

B3: kdn (protein)
chain: MSLYRISARKLSEAQKLPNVGAYVRMIAADGKSLRDVLAAKVPQEQERVKNFRKQHGATKMGETTIDMMYGGMRGIKALVTETSVLDADEGIRFRGLSIPECQKVLPAADGGTEPLPEGLFWLLLTGEVPTKSQVQQLSREWAERAALPQHVVTMLNNMPTTLHPMSQFAAAVTALNHDSKFAKAYSDGVHKSKYWEYVYEDSMDLIAKLPVVAATIYCNTYRGGKGSRSIDSSLDWSANFVKMLGYDNAPFTELMRLYLTIHSDHEGGNVSAHTVHLVGSALSDPYLSFAAGLNGLAGPLHGLANQEVLVWLRKLQKEAGNNPSEEQLKEYIWKTLKSGQVVPGYGHAVLRKTDPRYTCQREFALKHLPEDETFQLVSKIYKVVPPILTETGKVKNPWPNVDAHSGVLLQYYGMKEMNYYTVLFGVSRALGVLASLVWDRALGLPIERPKSFSTDLLVKMVQK
B3 was tested, and the MAPPIT interaction score [4] was 0.214.

B4: okr (protein)
chain: MRRSLAPSQRGPLRPESRHSFTPPLLKKNKRSCQQELEREQELDRRRLGALRDASNTSELPLPIRFTANSEYELAIAKVLARKFKVPMDNYVPDYGGKRVLGVRRCISRRPLHDPMACNALVLFHPPAYTEHERMGMDPTKVLVHVVVDPLLSNILRPHQREGVRFMYECVEGKRGNFNGCIMADEMGLGKTLQCVTLVWTLLRQGPECKPTINKAIVVSPSSLVKNWEKEFTKWLHGRLLCLPMEGGTKENTIRALEQFSMTSARLGTPVLLISYETFRIYAEILCKYEVGMVICDEGHRLKNSDNLTYQALMGLKTKRRVLLSGTPIQNDLTEYYSLVNFVNPEMLGTAAVFKRNFESAILRGQNTDSTEQERQRAIEKTQELIGLVDQCIIRRTNQILTKYLPVKFEMVICAKLTAIQLELYTNFLKSDQVRRSLADCNEKASLTALADITTLKKICSHPDLIYEKLTAREKGFENSQNVLPSNYKPKDLNPELSGKFMLLDFMLAAIRAEGNDKVVLISNYTQTLDLFEQLARKRKYGFVRLDGTMSIKKRSKVVDRFNDPESDSFLFMLSSKAGGCGLNLIGANRLFMFDPDWNPANDEQAMARVWRDGQKKPCYIYRLVASGSIEEKILQRQTHKKSLSSTIIDNNESAEKHFTRDDLKDLFTFDANILSDTHDKLKCKRCVQNIQMKPPPEDTDCTSHLSQWYHCSNNRGLPDNILAQAWMDCKCVSFVFHHRSQAQEIVPSAEEEATDQPEEKPESRKRSSTPASDDSADEDFRGF
B4 showed an MAPPIT interaction score ([5]; MAPPIT configuration: N-C) of -0.364 and an MAPPIT interaction score ([5]; MAPPIT configuration: N-N) of -0.357.

B5: Pdi (protein)
chain: MKFLICALFLAASYVAASAEAEVKVEEGVLVATVDNFKQLIADNEFVLVEFYAPWCGHCKALAPEYAKAAQQLAEKESPIKLAKVDATVEGELAEQYAVRGYPTLKFFRSGSPVEYSGGRQAADIIAWVTKKTGPPAKDLTSVADAEQFLKDNEIAIIGFFKDLESEEAKTFTKVANALDSFVFGVSSNADVIAKYEAKDNGVVLFKPFDDKKSVFEGELNEENLKKFAQVQSLPLIVDFNHESASKIFGGSIKSHLLFFVSREGGHIEKYVDPLKEIAKKYRDDILFVTISSDEEDHTRIFEFFGMNKEEVPTIRLIKLEEDMAKYKPESDDLSAETIEAFLKKFLDGKLKQHLLSQELPEDWDKNPVKVLVSSNFESVALDKSKSVLVEFYAPWCGHCKQLAPIYDQLAEKYKDNEDIVIAKMDSTANELESIKISSFPTIKYFRKEDNKVIDFNLDRTLDDFVKFLDANGEVADSEPVEETEEEEEAPKKDEL
Work on B5 yielded an MAPPIT interaction score ([6]; MAPPIT configuration: N-C) of -0.281 and an MAPPIT interaction score ([6]; MAPPIT configuration: N-N) of 1.74.

B6: Max (protein)
chain: MSMSDDDRDIDIESDEDGDSDTGLGSSRHTNTANFTQAEKRAHHNALERRRRDHIKESFTNLREAVPTLKGEKASRAQILKKTTECIQTMRRKISENQKDIEEIKRQNNIIAKQIQALESSNGDQFSEFLSDEEVGSEEADDEDLDQDFSRRNKKMKTFHA
For B6, the MAPPIT interaction score [7] was 0.0947, the MAPPIT interaction score ([8]; MAPPIT configuration: N-C) was 4.14 (active) and the MAPPIT interaction score ([8]; MAPPIT configuration: N-N) was 5.94 (active).

B7: wda (protein)
chain: MSLPSASNHAHAASPVYSNSNNNKSSASSKKTSSKNDLLRCAVGLLLKQKNYVSNERFRRSDFLLLQNKQQFAVNKMLDTDLHGGNSFTFSNVQVITNNQHTVDQQFGRFSQFVEAQAEPLRLEMKRFYGPMLCHFYLDLLKAREPRGAVELLRKYAHLVAPVDMYDAPPPTKINGCSTTANESTFNIRFAKEAQDTGDTELDYFMRLVQTLSGYTRLEAAESDDTVAHFRSSKYELHTTAVVVNRICAYLQRRGHVLIMNLLYTWLHVHIVENEQRAFSEDHLLGLTDDLEGEDGEDDVVSKPAVTLNTRGDIRPSKSLTEKSNRKRPAEEPNIMLETDIKQEVETDESAELSKLQLNIDACLDTLKSATEQILKSQVELPRFLRISERSRGLTSAHLDPSECHMLAGFDNSAVQLWQLNQSYCRGKSFYRRYPQKRCPWELNNCANQEEETDEDSSDEDVKCSEEERRERNRARHCKYADNSYNEYGGFQLRGHTKGVTDVRFSAHYPLMYSVSKDATMRCWRAHNLHCAAIYRSHNYPIWCLDESPVGQYVVTGSKDLSARLWSLEKEHALIIYAGHTQDVECVAFHPNGNYIATGSADHSVRLWCATSGKLMRVFADCRQAVTQLAFSPDGKMLAAAGEETKVRIFDLAAGAQLAELKDHSASISSLSWSTHNRHLATACSDGTLRLWDIKKLSPMSDNSSAGSSSSATTNRVLTVNSSCQRLVDVFYGTSKTLYCIGT
For B7, the MAPPIT interaction score [9] was -0.317.

B8: bin3 (protein)
chain: MEKRLSDSPGDCRVTRSTMTPTLRLDQTSRQEPLPQQPDNGPAAAPGKSKSPTPLPGKSQAAQHHQFRAPQQQQGPKNRNKAWSKRQHKAGGKHNPSACVGASSGQAQSTGSSVIAATLLPTAASAHKADLENIQNIHNKNLTAGGGVNHHGNAGTAHHGGGGGAGAHHAAAGGHHHHHNTRLAQNAAAGGASGGGTIQMHKKMLRGHHHHVLCAGNNANHTCCLVTGCNGSSIGGVGVAGSGGATASAGGGGASCKEAQSCKDTSSLSGNSSIAGSAGAGNAVHYCCGRSKFFLPEKRLRKEVIVPPTKFLLGGNISDPLNLNSLQNENTSNASSTNNTPATTPRQSPITTPPKVEVIIPPNIHDPLHLLDPVDSMEYEKQLTSPMKRAGPGGGMLHHRQHHYRTRKNRKRRRFDSNNTSHAGDEGGVGSELTDEPPLPAATSSLAASPVAAPLNVGGSLLLSESAAPAPGETAEMGQQQEQAHVHSPQSASTTTTAAEMPTPTPTSAAAATATAEHKEQSAPAPTATSSPQRQQQHVAAAAEELPTPETSAAAETPAEEMLLSCSATSASLVASTLAERRASRDLRLDLSSTCYGVGGTGLSFGGSISSSVGSSFGGGGRKRKISESSTSQKSKKFHRHDAMDKIVSPVVPQPGAWKRPPRILQPSGARKPSTRRSTSVSESELLSPVEEQPPKQLPLIGVEIPRDDTPDLPDHGLGSPLSTTSGATSHTAGEQDSLAGVDISMGDTLGSGVVGKAPLTSSLMLEPAKIPPIKMLPKFRADGLKYRYGNFDRYVDFRQMNEFRDVRLQVFQRHVELFENKDILDIGCNVGHMTITVARHLAPKTIVGIDIDRELVARARRNLSIFVRIPKEEKLLEVKAEPTVDAKANIAVKDETSGAAHKKTRRGKRRRKVHQGIHHHHHHHHDLEQLQQQQKLNSLLVKPHEFFPISFPLTYGRIPRILSSSKSPNMLGNKNQFPANVFFRHTNYVLKDESLMASDTQQYDLILCLSVTKWIHLNFGDNGLKMAFKRMFNQLRPGGKLILEAQNWASYKKKKNLTPEIYNNYKQIEFFPNKFHEYLLSSEVGFSHSYTLGVPRHMNKGFCRPIQLYAKGDYTPNHVRWSDAYYPQTPYEAYRGIYATLPVHRMGGGGSSAGGSNSGHAQMLHLSSSSRSQNYDTPHYAGSASGSASCRQTPMYQPTYNPLETDSYQPSYDMEYLNHMYVFASPLYQTVWSPPASLRKSSSHTPVFGSVRDAELDGDGSGGGGSGGGSYHRHVYPPNDDTCSPNANACNAFNSIRDADTDDSNQLPGGSRRHVYATNCGESSSSPQVNHHDAVGEFVDGLMDDEQKSSTGGGTGGAAYCDLSDA
In the case of B8, the MAPPIT interaction score [10] is reported as 0.262.

B9: CG5532 (protein)
chain: MPVDWFGYVYAATVAAGGIMGYAKAGSIPSLGAGLAFGALLGYGAHLNSQDTPRPLLQLGTSLFLAGLMGARWNRSGKLMPAGMVCMLSVAALVKNLATYNRYLMPAGTKAP
B9 gave an MAPPIT interaction score ([11]; pair source set: screen_4) of 0.124 and an MAPPIT interaction score [12] of 0.413.

B10: ben (protein)
chain: MSSLPRRIIKETQRLMQEPVPGINAIPDENNARYFHVIVTGPNDSPFEGGVFKLELFLPEDYPMSAPKVRFITKIYHPNIDRLGRICLDVLKDKWSPALQIRTILLSIQALLSAPNPDDPLANDVAELWKVNEAEAIRNAREWTQKYAVED
B10 showed an MAPPIT interaction score ([11]; pair source set: screen_3) of 0.127 and an MAPPIT interaction score [13] of 0.428.

B11: CG2678 (protein)
chain: MMHSAKNVCRTCMDETGTLVDIFANVRDPVLDEPEMSLSHILARCTERPVKRGDLLPQFICVSCVLAVQNAFRFKWQSEQSYQHFFRVLNQSGAPENQVHLAACNGDKNQIINQKMQLKSDRQQDTQQMTKTQKPDDDLSQKQTLQAKLQEGNIDGPPESFTLHPRKRTCRTEEQADMIPKEATRSTKMICDADGYYNCPHCSKRFCSQTQLRTHITDLCNRCPYCPRTYMQKSNLKRHLRNHLSKPAHKCFHCSKAFMRKDHLKRHLRTHDSDGPLSCSQCSAVFIEHVQLEIHRREHKQRPGSSKSESTKDPDSDDSDQAQDLKPKWTKNTFNGTCSIPPMLKPKPICDICQKKFSSVYALKRHMLTHNRQHHLKKCTYCSEEFKTEKHLKRHERGHMGDLFRCEFCSLVFVDVNYLRKHKKRIHSNNVIAM
For B11, the MAPPIT interaction score [14] was -0.147, the MAPPIT interaction score [15] was -0.191 and the MAPPIT interaction score [16] was -0.0532. It also gave an MAPPIT interaction score [17] of -0.0312.
